Assay outcomes as filed in PubChem.
Only a sample is shown.
aSyn UTR act = Activators via SNCA 5'UTR binding, MLPCN; alpha-synuclein 5'UTR reporter, activators screen; activity score, % (tested at 7.5 µM), hits read low; 300,000 compounds, 7.1% hits; AID 1814, 2009; in the data active means activity score below about -60%
A number is an active result; - = inactive; + = active, no number.

SMILES	aSyn UTR act
O=C(Nc1cccc(Br)c1)c1ccc(OC2CSC2)cc1	-198.5
O=C(CC12CC3CC(CC(C3)C1)C2)NC(=S)NCc1ccccc1	-
CC(=O)c1cccc2c(O)c(C3=Nc4ccccc4C3=O)[nH]c12	-122
COc1ccc(/C=N/NC2=NCCCCC2)cc1	-86
C/C(=N\OC(=O)c1ccc(F)cc1)c1sc(-c2ccc(Cl)cc2)nc1C	-211.0
CC(=O)c1ccc(Nc2c3c(nc4ccccc24)CCCC3)cc1	-195
Cc1ccc(-c2noc(C3CCCCC3)n2)cc1	-187
O=C(NC12CC3CC(CC(C3)C1)C2)c1ccc([N+](=O)[O-])o1	-200
C=CCn1c(=S)[nH]c2cc(-c3ccccc3)sc2c1=O	-77
CC1CCCC(NC(=O)c2ccc3c(c2)OCO3)C1C (stereo not drawn)	-65
COCn1c(-c2cccc(Br)c2)nc2ccccc21	-63.3
O=C(/C=C/c1ccccc1Cl)NCc1ccco1	-120.1
O=C(NC(c1ccc(Cl)cc1)c1cc(Cl)c2cccnc2c1O)c1cccnc1 (stereo not drawn)	-
CCc1ccc(C(=O)N/N=C(\C)c2ccncc2)s1	-93
CC(C)OC(=O)CSc1nc(N)c(C#N)cc1C#N	-118
Cc1cnc(NC(=O)C2CCC(C(C)(C)C)CC2)s1 (stereo not drawn)	-64
C(/C=C/c1ccccc1)=N/N1CCN(c2ccccc2)CC1	-136
CN1CCN(S(=O)(=O)c2cccc(C(=O)Nc3sc4c(c3-c3nc5ccccc5[nH]3)CCCC4)c2)CC1	-109
COc1ccc(NC(=S)Nc2cc(C)[nH]n2)cc1Cl	-124.6
O=C(NNc1c2ccccc2nc2ccccc12)c1ccc(Cl)cc1	-80
Cc1ccc(-c2nn(CC(=O)NCc3cc(-c4nn(C)c(=O)c5ccccc45)ccc3C)c(=O)c3ccccc23)cc1	-
COC(=O)N/N=C/c1ccc([N+](=O)[O-])s1	-142
Cc1nc2ccc(CN(C)c3ccc(C(=O)N[C@@H](CCC(=O)O)C(=O)O)s3)cc2c(=O)[nH]1	-
Cc1ccc(-c2cc3nc(C)cc(NCc4ccco4)n3n2)cc1	-157
CC(C)(C)c1cc(NC(=O)c2cc(F)c(F)c(F)c2F)no1	-63
SMILES	aSyn UTR act
CC(C)(C)n1cnc2cc(NCc3cccs3)ccc21	-102
Fc1c(F)c(C(F)(F)F)c(F)c(F)c1N/N=C\c1cccs1	-73.5
CCCCOC(=O)c1cc(-c2ccc(/C=N/n3cnnc3)o2)ccc1Cl	-74
COc1ccc(C(=O)N/C(N)=N/c2nc3ccccc3o2)cc1	-215.9
CCOC(=O)N/N=C/c1cc(C)n(-c2ccccc2)c1C	-75
O=C(O)c1ccc2c(c1)C(=O)N(c1ccc(C(=O)OCC(=O)c3ccccc3)cc1)C2=O	-62
O=C(Cn1cnc2ccccc2c1=O)c1ccc2ccccc2c1	-140.2
CC(C)CC(=O)Nc1ccc(C(=O)NNC(=S)NC(=O)C2CCCCC2)cc1	-
Clc1ccc(-c2nc3ccccn3c2CN2CCCCC2)cc1	-101
Cc1ccc(C2/C(=C(\O)c3cnn(-c4ccccc4)c3C)C(=O)C(=O)N2CCN(C)C)o1 (stereo not drawn)	-92
O=C(CSc1nnc(-c2ccccc2Cl)o1)Nc1ccc2c(c1)OCCO2	-137
CC(=O)Oc1ccc2c(=O)c(-c3ccccc3)coc2c1	-146
Cc1cccc(-n2ncc3c(NCc4ccccc4)ncnc32)c1	-140
CSc1ccc(-c2nnn(Cc3ccc(Br)cc3)n2)cc1	-74
COc1ccc(CNC(=O)CN(c2cc(C)cc(C)c2)S(=O)(=O)c2c(C)[nH]c(=O)[nH]c2=O)cc1	-81
CCOC(=O)c1cnc(Nc2nc3ccccc3o2)nc1CSc1ncccn1	-100
CC(=O)CCC(=O)NCCc1ccccc1F	-63
O=C(CSc1nc2ccccc2o1)Nc1ccc(N2CCOCC2)c(Cl)c1	-165
Cc1nn(-c2ccccc2)c(N)c1N=Nc1ccc2ccccc2c1	-242
CCN(CC)S(=O)(=O)c1cccc(-c2nnc(SCc3nc4ccccc4s3)o2)c1	-113.0
Oc1c(C=NCc2ccccc2)sc2ccccc12	-103.4
COc1ccc2nc(SCC(=O)C(C)(C)C)[nH]c2c1	-134
Cc1ccc2c(c1)COc1c3ccc(C(=O)N4CCOCC4)cc3nn1-2	-113
O=C1NC(c2ccccn2)Nc2sc3c(c21)CCC3 (stereo not drawn)	-124
O=C(Nc1cccc2ccccc12)c1ccccc1	-142
SMILES	aSyn UTR act
Cc1ccc(OCc2cc(C(=O)NC(C)Cc3cccnc3)no2)cc1C (stereo not drawn)	-82.2
O=C(NC12CC3CC(CC(C3)C1)C2)c1ccc(-c2cccc(Cl)c2)o1	-133
CC(C)Cc1ccc(C(C)C(N)=NCCc2ccccc2)cc1 (stereo not drawn)	-75
C/C(=N\Nc1ccccn1)c1ccc(N2CCOCC2)cc1	-155.9
Cc1nc(NC(=O)CSc2nnnn2C)sc1C	-121
Cc1cc(C)n(-c2ccc(C(=O)Nc3nc4ccccc4s3)cc2)n1	-97.3
COc1ccc2cc3cc(C(=O)NCCN4CCc5ccccc5C4)sc3nc2c1	-209
CC(=O)/C=C(\C)Nc1ccc(-c2cnc(-c3ccccc3)o2)cc1	-95
CC1CC2(C)Oc3ccccc3CC2C(C)C1CNCCCN(C)C (stereo not drawn)	-
O=C1C(=O)c2c(C(=O)c3ccccc3)coc2-c2ccccc21	-105.5
O=C(NC(=S)NCCc1ccccn1)c1ccccc1	-106.2
O=C(c1ccc(Cl)c([N+](=O)[O-])c1)N(c1ccccn1)c1ccccn1	-98
COc1cccc(C(=O)Nc2ccc(-c3nc4ccccc4o3)c(O)c2)c1	-115
CCCCc1c(C)c(C#N)c2nc3ccccc3n2c1Cl	-
N/C(=N\OC(=O)c1ccc([N+](=O)[O-])cc1Cl)c1ccccn1	-
CCOC(=O)c1c(C)[nH]c2c1cc(O)c1ccccc12	-189
N#Cc1cc2c(nc1SCC(=O)N1CCOCC1)CCCCC2	-65
Cc1ccc(C(=O)NCCCc2ccccc2)s1	-137
Cc1ccc(-n2c(C(C)C)nc3oc4ccccc4c(=O)c3c2=O)cc1	-111.4
C=CCn1c(O)c(N=NC(=S)Nc2cccc(C)c2)c2ccccc21	-
CCc1ccc(C(=O)/C=C/c2cnn(C)c2C)s1	-117.5
Cc1cccc(C(=O)NC(=S)Nc2ccc(N3CCOCC3)cc2)c1	-66
Cc1ccc(Cn2nc(C)cc2C(=O)Nc2ccccc2Cl)cc1	-151
CC1(C)N=C(N)N=C(N)N1c1ccccc1	-
CCCC(=O)Nc1ccc(C(=O)/C=C/c2ccc(SC)cc2)cc1	-70
SMILES	aSyn UTR act
O=C(NCc1ccc2c(c1)OCO2)Nc1cccc(Cl)c1	-127
O=C(c1ccccc1)c1ccc2nc(-c3ccc(NC(=O)c4ccccc4Br)cc3)[nH]c2c1	-
Cc1cccc(NC(=O)Nc2cc(C)cc(C)n2)c1	-183.7
Cc1ccnc(NC(=S)NC(=O)/C=C/c2ccco2)c1	-334
COc1ccc(/C(C)=N/Nc2ccc(C(=O)O)cc2)c(OC)c1	-140
C=CCn1c(Sc2ccccc2)nc2c1c(=O)[nH]c(=O)n2C	-
Cc1cc(NC(=O)c2ccco2)no1	-61.8
CCOc1cccc(-c2c(C(=O)N/N=C(\C)c3ccccn3)nnn2-c2nonc2N)c1	-
COc1ccc(-c2coc3cc4oc(=O)cc(-c5ccccc5)c4cc23)cc1F	-
Cc1ccc(NC(=O)COc2ccc(C3SCCS3)cc2)cc1	-69.4
COc1ccc(Nc2nc(-c3cc4cccc(OC)c4oc3=O)cs2)cc1	-83
O/N=C\c1ccc(-c2ccccc2)o1	-112.3
CC(C)NC(=O)c1nc2ccccc2s1	-83.8
